An excerpt weighted towards active compounds, which were near 1.7% of everything screened.
TLR9-MyD88 block: inhibitors of TLR9-MyD88 association in cells, primary screen, cell-based, CHO, BLA complementation, fluorescence; Toll-like receptor 9 (Homo sapiens) + Myeloid differentiation primary response protein …; CCF4 FRET ratio; inhibition, % at 4.98 µM; 340,000 tested, 0.21% active; AID 504734, 2011;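 active means inhibition above the mean over all tested compounds plus 3 SD, cut at about 21% in these data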
TLR4-MyD88 BLA: inhibitors of TLR4-MyD88 association in cells, primary screen, cell-based, HeLa CL3-4, BLA complementation, FRET ratio | Toll-like receptor 4 (Homo sapiens) + Myeloid differentiation primary response protein … | HeLa CL3-4 TLR4/MyD88 BLA complementation | inhibition, % at 8.4 µM | 200,000 tested, 0.18% active | AID 861, 2007; in the data active means inhibition above about 25%
ABCB6 inh 2: ABCB6 transporter inhibitors, primary screen, K562-ABCB6 cells, flow cytometry, MLPCN library. ATP-binding cassette sub-family B member 6 (Homo sapiens), Q9NP58. K562-ABCB6 porphyrin accumulation, 1 h; hits give low values. fluorescence ratio to DMSO, % at 10 µM. 360,000 tested, 0.19% active. AID 602162, 2011;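 active means fluorescence ratio to DMSO below 75%, the collection mean minus 3 SD; inconclusive means too few cells collected in the well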;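 further: signal is porphyrin accumulated inside mitochondria; lower ratio means ABCB6 inhibition with less porphyrin fluorescence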
Target sequence (Q9NP58 whole entry, looked up): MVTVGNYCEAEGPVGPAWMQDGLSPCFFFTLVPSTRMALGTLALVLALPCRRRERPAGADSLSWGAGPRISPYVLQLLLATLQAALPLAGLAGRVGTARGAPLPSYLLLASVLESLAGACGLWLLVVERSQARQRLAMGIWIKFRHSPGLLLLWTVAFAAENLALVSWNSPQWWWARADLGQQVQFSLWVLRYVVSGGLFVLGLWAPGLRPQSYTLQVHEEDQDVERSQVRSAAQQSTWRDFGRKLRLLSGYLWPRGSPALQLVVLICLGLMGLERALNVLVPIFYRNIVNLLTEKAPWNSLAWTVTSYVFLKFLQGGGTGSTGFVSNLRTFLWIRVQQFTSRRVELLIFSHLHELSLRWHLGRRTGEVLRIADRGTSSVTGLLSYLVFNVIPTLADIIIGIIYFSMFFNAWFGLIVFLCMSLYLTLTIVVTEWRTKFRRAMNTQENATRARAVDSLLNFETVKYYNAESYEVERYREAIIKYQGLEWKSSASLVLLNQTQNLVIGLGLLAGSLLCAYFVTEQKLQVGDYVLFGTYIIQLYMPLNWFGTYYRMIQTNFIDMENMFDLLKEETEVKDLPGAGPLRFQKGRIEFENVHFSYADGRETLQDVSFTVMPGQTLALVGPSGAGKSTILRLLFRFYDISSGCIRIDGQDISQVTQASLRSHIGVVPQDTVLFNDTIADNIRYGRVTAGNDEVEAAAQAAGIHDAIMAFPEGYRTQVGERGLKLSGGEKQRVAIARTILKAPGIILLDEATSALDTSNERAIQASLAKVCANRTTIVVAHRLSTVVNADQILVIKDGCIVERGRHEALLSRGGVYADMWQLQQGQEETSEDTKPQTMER
Myeloid diff 2: induction of myeloid progenitor differentiation, primary screen, cell-based, flow cytometry, MLPCN library; ER-HoxA9 myeloid progenitors, lysozyme-GFP differentiation; calls only at 10 µM; 360,000 tested, 1% active;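 active means normalized GFP-positive differentiation at or above the plate's own cutoff, the solvent-only control mean plus 3 SD; inconclusive means no clear call, values can overlap the other calls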;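 further: cells exposed to compound for four days before flow analysis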
NOD2 RIPK2 PPI: NOD2-RIPK2 binding disruptors in cells, primary screen, fluorescence, CHO cells, BLA complementation; inhibition, % at 4.98 µM; CCF4 ratio; AID 624267, 2012; Receptor-interacting serine/threonine-protein kinase 2 (Homo sapiens), O43353; 360,000 tested, 0.38% active; in the data active means inhibition above about 21%
TLR4 MyD88 cnf: TLR4-MyD88 association inhibitors, retest, confirmation, cell-based, HeLa CL3-4, BLA complementation, FRET ratio; 350 tested, 50% active; inhibition, % at 8.4 µM; CCF4 FRET ratio; shares compounds with TLR4-MyD88 BLA;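 active means mean inhibition across three repeat runs above about 25% carried over from the earlier screen, limit read from the data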
BLA inh HeLa: beta-lactamase inhibition flagged in TLR4-MyD88 counter-screen; 350 tested, 63% active; shares compounds with TLR4-MyD88 BLA; HeLa BLA reporter, CCF4 FRET ratio; inhibition, % at 8.4 µM; AID 1237;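 active means mean inhibition over three repeats above about 26% taken from the earlier screen, limit read from the data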;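 further: HeLa cells stably expressing beta-lactamase reporter as counterscreen for TLR4-MyD88 inhibitors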
TLR9-MyD88 cf: TLR9-MyD88 association inhibitors, retest, confirmation, cell-based, CHO, BLA complementation, fluorescence, triplicate; 680 tested, 51% active; shares compounds with TLR9-MyD88 block; inhibition, % at 4.98 µM; CCF4 FRET ratio;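 active means mean inhibition across three repeats above about 21% taken from the earlier screen, limit read from the data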;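 further: blue over green emission ratio reports constitutive TLR9 MyD88 association via BLA complementation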
BLA counter-1: beta-lactamase reporter inhibitors in CHO cells, artefact control for TLR9-MyD88 binding inhibitor project, cell-based, fluorescence | shares compounds with TLR9-MyD88 block | CHO-BLA cells, CCF4 FRET ratio, BLA reporter | inhibition, % at 4.98 µM | 680 tested, 7% active;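 active means mean inhibition above a 50% cutoff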;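 further: counterscreen of TLR9-MyD88 hits on CMV-driven BLA in CHO-K1 cells; higher means less blue over green ratio so more BLA blockade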
TLR9 CHO tox: CHO cell viability loss – luminescence, single concentration, cytotoxicity control for TLR9-MyD88 binding inhibitor project | 680 tested, 39% active | TLR9-MyD88 CHO cells cytotoxicity | inhibition, % at 4.98 µM | shares compounds with TLR9-MyD88 block; in the data active means inhibition above about 11%
Myeloid diff: inducers of myeloid progenitor differentiation, confirmation, cell-based, GFP/Mac1 flow cytometry, cherry pick 01. shares compounds with Myeloid diff 2. ER-HoxA9 myeloid progenitors, GFP/Mac1 double-positive flow. calls only. 2,300 tested, 2% active;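 active means share of green or green-and-red cells above 9 and 9% in run 1 or 4 and 3% in run 2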
GFP autofluor: flagged as fluorescent in myeloid differentiation counter-screen; shares compounds with Myeloid diff 2; ER-HoxA9 myeloid progenitors, no estrogen, GFP autofluorescence flow cytometry; vehicle wells 0%, positive control 100%; fluorescence response, % (concentration not given with the values); 2,300 tested, 7.4% active; AID 651707;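 active means over 5% cells positive for green fluorescent reporter, or over 2% positive for both it and APC stain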
NOD2-RIPK2 conf: NOD2-RIPK2 binding disruptors, retest, confirmation, fluorescence, CHO cells, BLA complementation, triplicate. inhibition, % at 4.98 µM. shares compounds with NOD2 RIPK2 PPI. CCF4 FRET. 1,200 tested, 70% active. AID 624370, 2012;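 active means mean inhibition across replicates above a set limit taken from the earlier primary screen, cut at about 21% in these data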
BLA counter-2: NOD2-RIPK2 counterscreen BLA reporter activity | AID 624371 | inhibition, % at 4.98 µM | CHO BLA reporter, CCF4 FRET ratio | 1,200 tested, 57% active | shares compounds with NOD2 RIPK2 PPI;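 active means mean inhibition above the low-control mean inhibition plus three low-control SD, cut at about 11% in these data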
Each line names hits and unclear results; the compound was inactive in the other large screens (follow-up assays come after a bar, where shown).

CCCCC(=O)c1ccc(OC(=O)c2ccc([N+](=O)[O-])cc2)cc1	none (no result: TLR4-MyD88 BLA)
O=C(Nc1ccccc1)c1cc(C2CCCCN2C(=O)c2cccs2)on1 (centres undefined)	none (no result: TLR9-MyD88 block, TLR4-MyD88 BLA)
COC(=O)c1ccc(NC(=O)C(=O)N2CCN(C(=S)Nc3cccc(OC)c3)CC2)cc1	none
Cc1ccc(S(=O)(=O)Nc2ccc(C(=O)NCCCn3ccnc3)cc2)cc1[N+](=O)[O-]	none (no result: TLR4-MyD88 BLA)
Cc1n[nH]c(C)c1N1C(=O)c2cccc3c(Br)ccc(c23)C1=O	TLR9-MyD88 block 48, TLR4-MyD88 BLA 73, NOD2 RIPK2 PPI 57 | TLR4 MyD88 cnf 45 | BLA inh HeLa 79 | TLR9-MyD88 cf 22 | BLA counter-1 inactive | TLR9 CHO tox inactive | Myeloid diff inactive | GFP autofluor inactive | NOD2-RIPK2 conf 71 | BLA counter-2 59
CC1(Oc2cccc(F)c2)CCN(Cc2ccc(-c3ccccn3)cc2)C1 (centres undefined)	none (no result: TLR9-MyD88 block, TLR4-MyD88 BLA)
COc1ccc(Nc2c(-c3cc4ccccc4o3)nc3nc(C)cc(C)n23)cc1	none (no result: TLR9-MyD88 block, TLR4-MyD88 BLA)
COC(=O)[C@@H](NC(=O)NCc1cccs1)C(C)C	none
CCCCNC(=O)CN1C(=O)c2cccc(N)c2C1=O	TLR9-MyD88 block 38, TLR4-MyD88 BLA 38, NOD2 RIPK2 PPI 45 | TLR4 MyD88 cnf 27 | BLA inh HeLa 48 | TLR9-MyD88 cf inactive | BLA counter-1 inactive | TLR9 CHO tox inactive | NOD2-RIPK2 conf 45 | BLA counter-2 48
CCC(C)c1ccc(O)c(NC(=S)NC(=O)c2cccs2)c1 (centres undefined)	none (no result: TLR4-MyD88 BLA)
CCCCNC(=O)c1nn(-c2ccccc2OC)c(=O)c2ccccc12	TLR9-MyD88 block 24, TLR4-MyD88 BLA 26, NOD2 RIPK2 PPI 26 | TLR4 MyD88 cnf inactive | BLA inh HeLa inactive | TLR9-MyD88 cf inactive | BLA counter-1 inactive | TLR9 CHO tox inactive | NOD2-RIPK2 conf 23 | BLA counter-2 24
COc1ccc(Oc2ccc(/C=C/C(=O)c3cccc(OC)c3)cc2[N+](=O)[O-])cc1	none
O=C1CCC/C(=N/NC(=O)c2sc3ccccc3c2Cl)C1	none (no result: TLR4-MyD88 BLA) | Myeloid diff inactive | GFP autofluor inactive
Nc1ccc2c(c1)Cc1cc([N+](=O)[O-])ccc1-2	TLR9-MyD88 block 46, TLR4-MyD88 BLA 46, NOD2 RIPK2 PPI 49 | TLR4 MyD88 cnf 38 | BLA inh HeLa 67 | TLR9-MyD88 cf 31 | BLA counter-1 inactive | TLR9 CHO tox 11 | NOD2-RIPK2 conf 58 | BLA counter-2 54
CCCCCCCCn1c2c(c(=N)c3ccccc31)CCC2	TLR4-MyD88 BLA 35, Myeloid diff 2 inconclusive, NOD2 RIPK2 PPI 21 (no result: TLR9-MyD88 block) | TLR4 MyD88 cnf inactive | BLA inh HeLa 28 | NOD2-RIPK2 conf inactive | BLA counter-2 inactive
CCOc1ccc(S(=O)(=O)N(CC(=O)N/N=C/c2ccc(-c3ccc([N+](=O)[O-])cc3)o2)c2ccccc2)cc1	TLR9-MyD88 block 55, TLR4-MyD88 BLA 65, Myeloid diff 2 active, NOD2 RIPK2 PPI 35 | TLR4 MyD88 cnf 50 | BLA inh HeLa 87 | TLR9-MyD88 cf 57 | BLA counter-1 59 | TLR9 CHO tox 22 | NOD2-RIPK2 conf 68 | BLA counter-2 76
Cc1cccc(C)c1-n1c(C)cc(/C=N\Nc2ccc([N+](=O)[O-])cn2)c1C	TLR9-MyD88 block 44, TLR4-MyD88 BLA 29, NOD2 RIPK2 PPI 30 | TLR4 MyD88 cnf 35 | BLA inh HeLa 64 | TLR9-MyD88 cf 31 | BLA counter-1 inactive | TLR9 CHO tox inactive | NOD2-RIPK2 conf 61 | BLA counter-2 62
Cc1ccc(NC2=Nc3ccccc3N3C2=Nc2c(c(C)nn2-c2ccccc2)C3c2ccc(O)c(O)c2)cc1 (centres undefined)	TLR9-MyD88 block 66, TLR4-MyD88 BLA 51, NOD2 RIPK2 PPI 66 | TLR4 MyD88 cnf 53 | BLA inh HeLa 84 | TLR9-MyD88 cf 59 | BLA counter-1 66 | TLR9 CHO tox inactive | NOD2-RIPK2 conf 74 | BLA counter-2 81
N/C(=N\OC(=O)/C=C/c1ccccc1)c1ccccc1	none
CC(C)N(Cc1cc2ccccc2[nH]c1=O)C(=O)C1CCCCC1	none | Myeloid diff inactive | GFP autofluor inactive
N#Cc1sc2nc(-c3cccs3)cc(-c3ccc(Cl)cc3)c2c1N	TLR9-MyD88 block 30, TLR4-MyD88 BLA 44, NOD2 RIPK2 PPI 24 | TLR4 MyD88 cnf 47 | BLA inh HeLa 75 | TLR9-MyD88 cf 46 | BLA counter-1 inactive | TLR9 CHO tox inactive | NOD2-RIPK2 conf 64 | BLA counter-2 66
CC1CCCCC1NC(=O)CN1C(=O)c2cccc(N)c2C1=O (centres undefined)	TLR9-MyD88 block 38, TLR4-MyD88 BLA 33, NOD2 RIPK2 PPI 47 | TLR4 MyD88 cnf 33 | BLA inh HeLa 52 | TLR9-MyD88 cf inactive | BLA counter-1 inactive | TLR9 CHO tox inactive | NOD2-RIPK2 conf 42 | BLA counter-2 48

Screens: PubChem BioAssay, several laboratories
